Experimental data taken from PubChem BioAssay (NCI).
“And” between values parts separate entries of the source, which are not always exact repeats. Identical values can stand only once. About 79,000 compounds went through this panel and 15% of them were active in at least one assay; those are over-represented in the sample as a whole. The source made the active and inactive calls. Cut-off read from the data, not from the text of the source: active = growth inhibition above about 70%; inactive = the rest.

Key:
[1] = NCI Yeast Anticancer Drug Screen. Data for the rad50 strain (AID 155);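 note: 0% = growth of vehicle-only cultures of the same strain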; settings: S. cerevisiae rad50 strain growth inhibition; at 50.0 µM; stronger effect = higher value
Method in brief: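 A DNA repair-deficient yeast mutant serves as the test organism; compound-induced growth inhibition is calculated against vehicle-treated cells.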

[2] = NCI Yeast Anticancer Drug Screen. Data for the mec2-1 strain (AID 157); settings: S. cerevisiae mec2-1 strain, at 50.0 µM, stronger effect = higher value
Method in brief: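 Cells of the genetically defined mec2-1 yeast strain are incubated with test compound. Inhibition of growth is calculated against vehicle-treated controls.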

[3] = NCI Yeast Anticancer Drug Screen. Data for the sgs1 mgt1 strain (AID 161);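 note: 0% = growth of cultures given vehicle only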; settings: S. cerevisiae sgs1 mgt1 strain, at 50.0 µM, stronger effect = higher value
Method in brief: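 Mutant yeast exposed to compound; growth scored against vehicle-only wells.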

[4] = NCI Yeast Anticancer Drug Screen. Data for the cln2 rad14 strain (AID 165);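 note: 0% = growth equal to vehicle treated cultures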; settings: S. cerevisiae cln2 rad14 strain, at 50.0 µM, stronger effect = higher value
Method in brief: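 The screen exposed genetically defined yeast (cln2 rad14) to test compounds and scored growth inhibition relative to vehicle-treated controls.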

[5] = NCI Yeast Anticancer Drug Screen. Data for the bub3 strain (AID 167); settings: S. cerevisiae bub3 mutant strain, at 50.0 µM, stronger effect = higher value
Method in brief: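 Inhibition values come from growth of compound-treated mutant yeast normalised to vehicle-treated controls.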

[6] = NCI Yeast Anticancer Drug Screen. Data for the mlh1 rad18 strain (AID 175); settings: S. cerevisiae mlh1 rad18 strain growth inhibition; at 50.0 µM; stronger effect = higher value
Method in brief: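 Compound-treated yeast growth, normalised to vehicle controls. Strain bears defined DNA repair mutations.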

Measured: growth inhibition

Cc1cccc(NC(=O)C(=O)C2C(=O)NC(=O)NC2=O)c1C
inactive: [1] 0.7% | [2] 13.8% | [3] -14% | [4] 7.25% | [5] 20.2% | [6] 12.2%

CC(C)CCC[C@@H](C)[C@H]1CC[C@H]2[C@@H]3CC[C@H]4C[C@H]5N[C@H]5C[C@]4(C)[C@H]3CC[C@]12C
inactive: [1] 10.6% | [2] -21.8% | [3] 5.2% | [4] -3.55% | [5] -9.6% | [6] 0.1%

O=[N+]([O-])c1cccc(/C=C/C=C/c2ccc(Cl)c(S(=O)(=O)F)c2)c1
inactive: [1] 7.95% | [2] 14.4% | [3] -39.5% | [4] 6.5% | [5] 9.05% | [6] -7.1%

NC(CO)Cc1ccccc1 (stereo not drawn)
inactive: [1] -1.6% and 0.85% | [2] 0.3% and -4% | [3] -1.45% and -4.1% | [4] -21.6% and 4.05% | [5] 13.9% and 14.8% | [6] 2.05% and -1.35%

O=C(Cc1cccc([N+](=O)[O-])c1)Nc1cccc(S(=O)(=O)F)c1
inactive: [1] 5.8% | [2] -19.6% | [3] -20.3% | [4] -2.9% | [5] 16.6% | [6] 23.9%

CCOP(=O)(OCC)/C(C#N)=C(\C)c1ccco1
inactive: [1] -26.4% | [2] -28.9% | [3] -15.3% | [4] -18.4% | [5] -11.6% | [6] -1.2%

Oc1ccc(Cc2ccc(O)cc2)cc1
inactive: [1] -0.2% | [2] -3.4% | [3] -0.3% | [4] -16.3% | [5] -3.1% | [6] 5.85%

Cc1ccc(NP(=S)(Nc2ccc(C)cc2C)Nc2ccc(C)cc2C)c(C)c1
inactive: [1] 18.3% | [2] -1.6% | [3] -3.1% | [4] 17.9% | [5] 2.7% | [6] 9.55%

COc1ccc2c(c1O)C13CCN(C)C(C2)C1CCC(O)C3 (stereo not drawn)
inactive: [1] -16.4% | [2] 2.95% | [3] -11.8% | [4] -11.8% | [5] -1.7% | [6] -20%

NCC1OC(OC2C(CO)OC(OC3C(O)C(N)CC(N)C3OC3OC(CN)C(O)C(O)C3N)C2O)C(N)C(O)C1O (stereo not drawn)
inactive: [1] 6.1% | [2] 2.3% | [3] 10.3% | [4] 3% | [5] 15.4% | [6] 6.8%

COC(=O)c1ccc(C=C(C#N)C#N)cc1
inactive: [1] -5.75% | [2] -2.6% | [3] -27.9% | [4] 30.6% | [5] 2.45% | [6] -21%

CP1(=O)CCC23CCCCC21O3 (stereo not drawn)
inactive: [1] 7.9% | [2] -34.8% | [3] -2.3% | [4] -20.8% | [5] 11.7% | [6] -4.25%

O=[P+](O)C(O)c1ccccc1 (stereo not drawn)
inactive: [1] -20.6% | [2] -27.9% | [3] -14.1% | [4] 4.9% | [5] -10.8% | [6] -7.7%

C=C1C(=O)OC2CC3(C)OC3CC/C(C)=C/C(OC(C)=O)C12 (stereo not drawn)
inactive: [1] 27.1% | [2] 37.4% | [3] 29.6% | [4] 21.1% | [5] 45.1% | [6] 38%

COc1cc(CCN(C)C)c([N+](=O)[O-])cc1OC
inactive: [1] 7.9% | [2] 21.6% | [3] 19.3% | [4] 17% | [5] 0.2% | [6] 34.7%

CO[C@H]1C=C[C@@]23c4cc5c(cc4CO[C@]2(O)CN(C)[C@H]3C1)OCO5
inactive: [1] -16.2% | [2] -1.35% | [3] -10.8% | [4] -1.35% | [5] 1.8% | [6] -41%

C1CCC(NC2CCCC2)C1
inactive: [1] 13.4% | [2] -0.5% | [3] 10.1% | [4] 11.7% | [5] -8.4% | [6] 5.45%

[Cl][Pt+2][Cl].c1ccc(CC2CC[N-]CC2)cc1.c1ccc(CC2CC[N-]CC2)cc1
inactive: [1] -11.6% | [2] 1.1% | [3] 1.3% | [4] 2.35% | [5] 9.3% | [6] -3.6%

CN(C)CCc1ccc(Cl)cc1Cl
inactive: [1] 11.1% | [2] 14.3% | [3] -2.5% | [4] 6.6% | [5] 3.75% | [6] 22.4%

COP(=O)(Cc1ccccc1)OC
inactive: [1] -1% | [2] 5.15% | [3] -0.95% | [4] -43.1% | [5] 2.3% | [6] -11.8%

CCc1cccc(C(C)C)c1NC(=O)C(=O)C1C(=O)NC(=O)NC1=O
inactive: [1] -40.1% | [2] -12.2% | [3] -9.45% | [4] 18.1% | [5] -10.6% | [6] -31.4%

O=P(O)(O)CCCCP(=O)(O)O.[Zn+2]
inactive: [1] -3.05% | [2] -2.45% | [3] 1.6% | [4] -5.1% | [5] 3.75% | [6] 7.05%

CCCC(C)COC(=O)Cc1ccccc1 (stereo not drawn)
inactive: [1] 18.3% | [2] 18.2% | [3] 9.55% | [4] -27.9% | [5] 4.3% | [6] 15.2%

C=CCc1cc(-c2cc(CC=C)c(O)c(CN(CCCl)CCCl)c2)cc(CN(CCCl)CCCl)c1O
inactive: [1] 41.5% | [2] 49.8% | [3] 47.1% | [4] 43.1% | [5] 60% | [6] 44.1%

COc1ccc(CCNC2(C#N)CCCCC2)cc1OC
inactive: [1] -9.5% | [2] -29.8% | [3] 0.05% | [4] 10.2% | [5] -5.75% | [6] -5.25%

N#CCCCCCl
inactive: [1] 19.4% | [2] 10.9% | [3] 16.3% | [4] 25.2% | [5] 13.6% | [6] 28.9%

CCOP1(=S)NNP(=S)(OCC)NN1 (stereo not drawn)
inactive: [1] -2.75% | [2] -11.5% | [3] -3.75% | [4] 18.4% | [5] 10.2% | [6] 8.85%

CCC[N+](CCC)(CCC)CCC.[Ni+2].[SH2+]C([SH2+])=Nc1ccccc1.[SH2+]C([SH2+])=Nc1ccccc1
inactive: [1] 24.1% | [2] 18.9% | [3] 9.6% | [4] -20.9% | [5] 4.7% | [6] 30.1%

CN(C)S(=O)(=O)N(SC(F)(Cl)Cl)c1ccccc1
active: [1] 98.8% | [2] 99.5% | [3] 99.4% | [4] 98.8% | [5] 99.2% | [6] 99%

C1CC[N-]CC1.CC(=N\O)/C(C)=N/O.CC(=N\O)/C(C)=N/O.[CH2-]Cl.[Co+2]
inactive: [1] 4.6% | [2] 14.8% | [3] 14.4% | [4] -31.6% | [5] 20.1% | [6] 27.9%

COc1ccc(C(N)Cc2ccccc2)cc1 (stereo not drawn)
inactive: [1] 10.8% | [2] 3.15% | [3] 10.8% | [4] 9.85% | [5] 3.5% | [6] -2.35%

Cc1cnc2ncn(Cc3c[nH]c(=O)[nH]c3=O)c(=O)c2c1
inactive: [1] -0.45% | [2] 5.55% | [3] -8% | [4] 14.2% | [5] -18.4% | [6] -11.5%

COC(=O)C1=NNC2(c3ccccc3Sc3ccccc32)C1C(=O)OC (stereo not drawn)
inactive: [1] -8.95% | [2] -8.25% | [3] -12.5% | [4] 25.5% | [5] -18.9% | [6] -11.8%

CC(C)(C)C[C](C)(c1ccccc1)[Sn]([CH3])([CH3])[CH3] (stereo not drawn)
inactive: [1] -14.2% | [2] 4.9% | [3] 8.4% | [4] 6.9% | [5] 1.2% | [6] 7%

COc1ccc(/C=C/C(=O)c2c(-c3ccccc3)nn(C)c(=O)c2N2CC2C)cc1 (stereo not drawn)
inactive: [1] -11.6% | [2] 19.9% | [3] -10.4% | [4] -7.2% | [5] -4.8% | [6] -13.4%

COc1cccc(C=C2C(=O)NC(=S)NC2=O)c1O
inactive: [1] -8.95% | [2] -12.6% | [3] -4.35% | [4] 15.7% | [5] -2.25% | [6] 26.6%

COc1cccc(C=O)c1OC
inactive: [1] 15.8% and 43.1% | [2] 2.2% and 24.1% | [3] 4.2% and 20.9% | [4] 27.1% and -7.95% | [5] 3.5% and 12.7% | [6] 47% and 37.1%

C(#CCN1CCCCCC1)CN1CCCCCC1
inactive: [1] 0.55% | [2] -9.8% | [3] 0.05% | [4] -8.85% | [5] -14.1% | [6] -2.7%
